Measurements taken from the supplement of paper PMC10105736.

Key:
Test in all cases: MAPPIT interaction score (arbitrary units); higher = stronger binary interaction signal, active = hit call of the paper;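 active = MAPPIT score above the 99th percentile of random reference set scores in the same batch; inactive = at or below it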
Pgd = biological target: Pgd
Prosbeta2 = details: MAPPIT configuration: N-N; pair source set: Lit-BM-16
Pgam5 = details: MAPPIT configuration: N-N; pair source set: DPIM
Pfdn5 = details: pair source set: Lit-BM-16
Pdha = details: pair source set: Lit-BM-16
qua = details: MAPPIT configuration: N-N; pair source set: DPIM
Pex14 = details: MAPPIT configuration: N-C; pair source set: screen_3
Pex3 = details: MAPPIT configuration: N-C
SsRbeta = details: MAPPIT configuration: N-C; pair source set: screen_3
Pfdn1 = details: MAPPIT configuration: N-N; pair source set: Curagen_high_conf
Pis = details: MAPPIT configuration: N-N; pair source set: DPIM
Prosalpha2 = details: pair source set: Lit-BM-16
Prosalpha4 = details: MAPPIT configuration: N-N; pair source set: Lit-BM-16
Prosbeta7 = details: pair source set: Lit-BM-16
Rpt2 = details: MAPPIT configuration: N-N
Rpt4 = details: MAPPIT configuration: N-N; pair source set: Lit-BM-16
PolZ2 = details: MAPPIT configuration: N-N; pair source set: Finley_Y2H
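Further: HEK293T cells with Epo stimulation, STAT-responsive firefly luciferase reporter, fold induction versus unstimulated cells divided by the larger fold induction of two negative controls lacking either bait or prey.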

B1: up (protein)
chain: MSDDEEYTSSEEEEVVEETREETKPPQTPAEGEGDPEFIKRQDQKRSDLDDQLKEYITEWRKQRSKEEDELKKLKEKQAKRKVTRAEEEQKMAQRKKEEEERRVREAEEKKQREIEEKRMRLEEAEKKRQAMLQAMKDKDKKGPNFTIAKKDAGVLGLSSAAMERNKTKEQLEEEKKISLSFRIKPLAIEGFGEAKLREKAQELWELIVKLETEKYDLEERQKRQDYDLKELKERQKQQLRHKALKKGLDPEALTGKYPPKIQVASKYERRVDTRSYDDKKKLFEGGWDEISKDSNEKIWNEKKEQYTGRQKSKLPKWFGERPGKKAGEPETPEGEEDAKADEDIVEDDEEVEEEVVEEEDEEAEEDEEEEEEEEEEEEEEEEEEEEEEEEEEEEEE
With B1 the MAPPIT interaction score (Pgd; MAPPIT configuration: N-C, pair source set: RRS) was 1.18 (inactive) and the MAPPIT interaction score (Pgd; MAPPIT configuration: N-N, pair source set: RRS) was 0.149 (inactive).

B2: Prosbeta4 (protein)
chain: MLNNYNSLAQPMWQNGPAPGEFYNFTGGQTPVQQLPRELTTMGPYGTKHSTASSTTGTSVLGIRYDSGVMLAADTLVSYGSMARYQNIERVFKVNKNILLGGSGDFADIQSIKRNIDQKMIEDQCCDDNIEMKPKSLASWMTRVLYNRRSRMNPLYIDVVVGGVDNEGTPYLANVDLRGRSYEDYVVATGFARHLAVPLVREKKPKDRDFTAVEASELIRTCMEVLYYRDTRNISQYTVGVCSVNGCGVEGPFQVNENWTFAETIKGY
B2 was tested, and the MAPPIT interaction score (Prosbeta2) was 2.07 (inactive).

B3: Vps25 (protein)
chain: MAEFQWPWEYTFPPFFTLQPHEETRQQQLKVWTDLFLKYLRHTNRFTLSIGDQNSPLFHNEALKRRLSPELVLAILGELERSGHANPLDKRRQEWQVYWFTLEEYGNMVYDWVQETGQTNTICTLYEIASGENTSHLDFYGVDEAVLLSALRLLEEKGRCELIEMDGSHGVKFF
With B3 the MAPPIT interaction score (Pgam5) was 2.9 (active).

B4: Pfdn2 (protein)
chain: MSTESAKPALSQEAIVAQFQQLRNEQRNLVNSLNTLEMDLREHKTVIETLEAADPERKCFRQIGGVLCERTVKEVLPQLVENKDFIAKTIQMVTNDLSKKGSELNKFKEEHNIKIRGEHLVAEGAKGDDAEDKAENRNVLVFN
With B4 the MAPPIT interaction score (Pfdn5; MAPPIT configuration: N-C) was 2.36 (inactive) and the MAPPIT interaction score (Pfdn5; MAPPIT configuration: N-N) was 5.93 (active).

B5: Pdhb (protein)
chain: MLRTRLIQAASSAQRAFSTSQKALAAKQMTVRDALNSALDDELARDDRVFILGEEVAQYDGAYKVSRGLWKKYGDKRVIDTPITEMGFAGIAVGAAMAGLRPVCEFMTWNFSMQAIDHIINSAAKTFYMSAGAVNVPIVFRGPNGAASGVAAQHSQCFAAWYAHCPGLKVLSPYDAEDARGLLKSAIRDPDPVVFLENELVYGTAFPVADNVADKDFLVPIGKAKVMRPGKDITLVAHSKAVETSLLAAAELAKKGIEAEVINLRSIRPLDTATIFASVRKTHHLVTVENGWPQHGVGAEICARIMEDQTFFELDAPVWRCAGVDVPMPYAKTLEAHALPRVQDLVEATLKVLGGKVGKAAAANK
B5 was tested, and the MAPPIT interaction score (Pdha; MAPPIT configuration: N-C) was 0.121 (inactive), the MAPPIT interaction score (Pdha; MAPPIT configuration: N-N) was 0.456 (inactive) and the MAPPIT interaction score (Pgd; MAPPIT configuration: N-N, pair source set: DPIM) was -0.835 (inactive). For the same binder, the MAPPIT interaction score (qua) was -0.463 (inactive).

B6: CG42540 (protein)
chain: MPDSMMDMEHRDHQLHRQQQQSHHHQPPRLTASTSTFAPPAPAGSQSEERDRDRDRERDHHLHHHQSNNVASSPLPVTASIQLHQQQPQQQQQQQPLTQLQQPQLREREHHQQQQQQQQQMMQQPQQQQQMQQPQQQLPHSHHALMQQSQQQQAIHRAEARRADEEISDKASTCGKLLIFLSVALVIMTLPFSLFVCFKVVQEYERAVIFRLGRLMQGGAKGPGIFFILPCIDSYARVDLRTRTYDVPPQEVLTKDSVTVSVDAVVYYRVSNATVSIANVENAHHSTRLLAQTTLRNTMGTRHLHEILSERMTISGTMQVQLDEATDAWGIKVERVEIKDVRLPVQLQRAMAAEAEAAREARAKVIAAEGEQKASRALREASEVIGDSPAALQLRYLQTLNTISAEKNSTIVFPLPIDLITYFLKTNEATTQQNARAAAAAIGNTPPPLQLAPQQQMGQQQQPQYQQPQQQQQQYQPQQQQQQQQQQPQQQDQLYQQGQQISSAM
For B6, the MAPPIT interaction score (Pex14) was 2.47 (inactive).

B7: hig (protein)
chain: MWSRQRMRHKPLWALISLTVLLLVLDKSNANTEPVETSTTSEPDASPGCRAPDVRFTIVKPEATTEQPLAKFETTQIYLPEDFTTADVEFVDSVPRHPNENHAAVINPYSLDLGDDHLHVGDAAASLVGDDDLGDEDEDHHGDPEDKRLNANRKQGKRRRAGSGRRRRIENENGQTGRGRGSRYKRHAILHDTEASPETDRWAGSKLAAEGDVYYVHIADILKSREPNRELKSKLHKLKMKARLNKCLAEGGKEKCTRLLKKKPKKKVVEKEQTLKKEKKFPKEEQSKEKVPENGQTPKEDELELDHPETAAAHHRRRGDSHAAELDQRDRSPRWRRRRSTEFKGDLGQLPPESGIGPEPEPLADQDLKDLQQYGNQSSSARVALLWQRVKRKSGKTTGALSRPKGGGDSSSKTTSRKDKGIYDEEAGYTPIHPDDPEFDEEEEEDEEVDILQQFTEVSEIRFPGEIGPMGDRRLCKIRCVKGKWVGPLCATNEEDDNGNVKFQPLYKSCHVNRIPSHLLLSYRNISVTPIPPNRGWRKTRLSKSTLLSNTEINVGWDLPHGHSLQARCQELGIYKLLGESRVLCSNGLWAPRMPSCVPTTVLTNYSEDSAPSIRIKIFNGSHSFEPSGVMAVPPHSTVLMDCMYPRVRGTPEWSWTSWYMQYSTGWSPAQEEKAVRYRLSIKNIENNDSGTFTCTSPRGLTNSIAVVVATSTCPQLTEPLAPLKLRLEGNKLGQRAHYECPEGFRLDGAWNATCLASGNWSSPTPTCHAIQCPRLELDDPHLSLIELNTSAWGRAVFKCQWGFKLTGPAQLDCEPSGVWSGPVPRCKVIQCVMPVAPLNGRIGGTSLSQRRLTVGALVTFSCNDGHSLVGESSIICTENGQWSHSPPFCKSQCPYPGDPPNGLIAPLKFNYDAGDYLSVQCRPGFVQSYEGPPERPKCQPDGRWSGPMPKCKSYEEV
With B7 the MAPPIT interaction score (Pex3; pair source set: screen_3) was 1.39 (inactive) and the MAPPIT interaction score (SsRbeta) was -0.0878 (inactive).

B8: heix (protein)
chain: MATSSQLLPNGNLSRNGKTKTEDGEEVEAVVGARAAGADAGVALTGRLTGHPSTSGTFMKLKTYLLALRPWSLSASLVPTLLGSALAYRSQWAEEFSLATFFLTAFTVVTVHCAGNVVNTYFDFIKGIDKQKADDRTLVDHILTKDEVVSLGAILYMAGCGGFVLLAVLSPAKMEHLALIYFGGLSSSFLYTGGIGFKYIALGDLVILILFGPISVLFAFMSQTGHLDWTTMGYAIPLALNTEAILHSNNTRDADNDRRAGIVTLAILIGRTASHVLYAMLLFAPYSLFFIFGLKYSLWFLLPLVTLPQAFQIEKRFRNEQTMHLVPRQTAKLNFFFGILYVVACCCAHQLPTFGLRRN
B8 was tested, and the MAPPIT interaction score (Pex3; pair source set: screen_4) was -0.663 (inactive).

B9: Cpsf6 (protein)
chain: MADVVLDLYAEDLDKDFAGQAQDEFGGDGVDLYDDIGGPTESAASGGGGGGTPSADGAAGPGSGEPGERNSGGPNGVYHQSSGSLTPTMNRRYQLYVGNLTWWTTDQDIANSLRDIGVSDLQEVKFFENRANGQSKGFSVISLGSESSLRAVLDQLPKKEMHGQAPVVTYPSKQALTQFESLQKTRPVPPPQQNGPPRGPAPPSMGGGPMPTGHPGGPQGGGPPGHPPRGMNSIMQPGQYRPQHMSQVPQVGGPNSGPPRMQPPMHPQGGLMGNQQPPPRYPSAQGQWPGQRPGGPRPGPPNGPPQRPMFQGGPMGMPVRGPAGPDWRRPPMHGGFPPQGPPRGLPPAPGPGGPHGAPAPHVNPAFFNQPGGPAQHPGMGGPPHGAPGPQPGMNMPPQQGMNMTPQHGPPPQFAQHGPRGPWPPPQGKPPGPFPDPQQMGPQLTEVEFEEVMSRNRTVSSSAIARAVSDAAAGEYSSAIETLVTAISLIKQSKVAHDERCKILISSLQDTLHGIEAKSYNRRERSRSRERSHRSRQRRERSTSRYRERSRERERDRDRERERDGGSYRERSRSRERERQAPDHYRDDSRSVRPRKSPEPVVAEAAEAPSSKRYYEDRERYRSSDRERRDRDRDRDRERERDRDRREEHRSRH
For B9, the MAPPIT interaction score (Pfdn1) was 0.767 (inactive).

B10: CG7601 (protein)
chain: MKVQDMDKCAPSSDWNVLYWVLGTVLMPVALPLAIINIWQRFQAQKFRNQLPGKVVLITGASSGLGESLAHVFYRAGCRVILAARRTQELERVKKDLLALDVDPAYPPTVLPLDLAELNSIPEFVTRVLAVYNQVDILINNGGISVRADVASTAVDVDLKVMVVNYFGSVALTKALLPSMVKRGSGHICFISSVQGKFAIPQRAAYSASKHAMQAFADSLRAEVANKNINVSCVSPGYIRTQLSLNALTGSGSSYGKVDETTAKGMSPDKLAERILQCILRKEPDIIVSDVQAKIAYYLRHLCPSLYFWIMAKRAVKLENAEKKST
In the case of B10, the MAPPIT interaction score (Pis) is reported as 0.037 (inactive).

B11: Prosbeta3 (protein)
chain: MSILAYNGGCVVAMRGKDCVAIATDHRFGIQAQTISTDFKKVFHIGPRMFLGLTGLQTDILTVRDRLMFRKNLYETRENREMCPKPFSAMMSSFLYEHRFGPYFIEPVVAGLDPKTMEPFICNMDLIGCPNAPDDFVVAGTCAEQLYGMCETLWKPDLEPDQLFEVIAQSIVNAFDRDAMSGWGATVYIIEKDKITERTLKTRMD
With B11 the MAPPIT interaction score (Prosalpha2; MAPPIT configuration: N-N) was 1.33 (inactive), the MAPPIT interaction score (Prosalpha4) was -0.232 (inactive) and the MAPPIT interaction score (Prosbeta7; MAPPIT configuration: N-C) was 0.398 (inactive). For the same binder, the MAPPIT interaction score (Prosbeta7; MAPPIT configuration: N-N) was 0.197 (inactive).

B12: Rpt6 (protein)
chain: MTVTNRMEIESAYHKGEGFRSYYIQKIEELQLVVAEKHQNLRRLQAQRNELNAKVRMLREELQLLQEQGSYVGEVVKPMDKKKVLVKVHPEGKFVVDLDKNIDINDVTPNCRVALRNESYTLHKILPNKVDPLVSLMMVEKVPDSTYEMVGGLDKQIKEIKEVIELPVKHPELFDALGIAQPKGVLLYGPPGTGKTLLARAVAHHTECTFIRVSGSELVQKFIGEGSRMVRELFVMAREHAPSIIFMDEIDSIGSSRIESGSGGDSEVQRTMLELLNQLDGFEATKNIKVIMATNRIDILDPALLRPGRIDRKIEFPPPNEEARLDILKIHSRKMNLTRGINLRKIAELMPGASGAEVKGVCTEAGMYALRERRVHVTQEDFEMAVAKVMQKDSEKNMSIKKLWK
B12 was tested, and the MAPPIT interaction score (Prosalpha2; MAPPIT configuration: N-C) was 1.08 (inactive), the MAPPIT interaction score (Prosalpha2; MAPPIT configuration: N-N) was 1.52 (inactive) and the MAPPIT interaction score (Rpt2; pair source set: Finley_Y2H) was 2.59 (inactive). For the same binder, the MAPPIT interaction score (Rpt2; pair source set: Lit-BM-16) was 2.59 (inactive) and the MAPPIT interaction score (Rpt4) was -0.794 (inactive).

B13: rtp (protein)
chain: MAMDDYDDDMSSVGVTTARIENQHQQHPHQQGQHGHHQQGQGQSQYSAGAVKVGGWRYEDASRYIGEWNQRGQKHGIGHLQFADGTRYDGQFQEGLSQGVGCLWFADGAKYEGEFHQGWFHGNGIFWRADGMKYEGEFRGGKIWGLGLLTFQDFTHGFPRNEGFFQDCRFMRRRRCPEVVQRAQKCALMARSQCEHPY
B13 was tested, and the MAPPIT interaction score (PolZ2) was 0.217 (inactive).
